Measured values: article PMC7862700, “An all-to-all approach to the identification of sequence-specific readers for epigenetic DNA modifications on cytosine”

Tests used:
Experiment in all cases: DAPPL (digital affinity profiling via proximity ligation, sequencing); 10 mM Tris-HCl pH 7.5, 50 mM NaCl, 1 mM DTT, 4% glycerol, room temperature, 30 min; GST-TFs on glutathione beads, 16-mer random dsDNA library, 0.1% formaldehyde crosslink after washing; high values mean tight binding
FLI1 = target: T1, FLI1 (Homo sapiens, UniProt Q01543 1-452); conditions: protein: recombinant; tags: N-terminal GST; dsDNA, one strand shown
T1 sequence: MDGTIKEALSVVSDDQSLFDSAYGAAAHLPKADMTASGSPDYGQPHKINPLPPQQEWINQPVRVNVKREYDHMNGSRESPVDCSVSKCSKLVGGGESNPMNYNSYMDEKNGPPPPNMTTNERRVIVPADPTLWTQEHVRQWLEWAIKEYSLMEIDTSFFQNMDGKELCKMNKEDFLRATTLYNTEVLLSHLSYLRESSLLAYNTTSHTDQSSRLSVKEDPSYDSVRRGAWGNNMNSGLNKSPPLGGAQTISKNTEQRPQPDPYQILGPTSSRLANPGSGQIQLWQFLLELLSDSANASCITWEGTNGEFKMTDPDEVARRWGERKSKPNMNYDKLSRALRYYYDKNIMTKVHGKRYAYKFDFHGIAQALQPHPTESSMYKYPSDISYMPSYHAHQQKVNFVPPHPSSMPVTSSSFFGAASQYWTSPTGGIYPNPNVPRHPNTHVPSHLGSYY
Method in brief: (§1)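 Pools of DNA-barcoded human transcription factors, expressed in yeast as GST fusions on glutathione beads and combined with a tag-only sample, were incubated with 200 nmole of a 16-mer random double-stranded DNA library. Incubation took 30 min at room temperature in Tris/NaCl/DTT/glycerol buffer and was followed by washing, 0.1% formaldehyde crosslinking, proximity ligation (BsaI/T4 ligase, 1 h, 37 °C), PCR amplification and sequencing on an Illumina NextSeq500. Binding signal is the ratio of a hexamer's read frequency for a factor to its frequency for the tag-only sample.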

ELK1 = target: T2, ELK1 (Homo sapiens, UniProt P19419 1-428); conditions: protein: recombinant; tags: N-terminal GST; dsDNA, one strand shown
T2 sequence: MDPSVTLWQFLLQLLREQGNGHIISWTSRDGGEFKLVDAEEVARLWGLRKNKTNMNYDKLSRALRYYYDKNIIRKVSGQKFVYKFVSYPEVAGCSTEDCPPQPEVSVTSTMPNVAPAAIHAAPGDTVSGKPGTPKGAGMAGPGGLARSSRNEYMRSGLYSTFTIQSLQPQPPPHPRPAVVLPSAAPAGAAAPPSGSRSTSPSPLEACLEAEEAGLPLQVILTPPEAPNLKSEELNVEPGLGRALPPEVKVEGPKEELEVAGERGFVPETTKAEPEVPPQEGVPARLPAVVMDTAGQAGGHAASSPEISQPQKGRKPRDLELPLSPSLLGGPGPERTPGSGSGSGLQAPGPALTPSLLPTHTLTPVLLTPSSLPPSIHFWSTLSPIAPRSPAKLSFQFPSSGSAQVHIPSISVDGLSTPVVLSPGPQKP
Method in brief: as §1

GABPA = target: T3, GABPA (Homo sapiens, UniProt Q06546 1-454); conditions: protein: recombinant; tags: N-terminal GST; dsDNA, one strand shown
T3 sequence: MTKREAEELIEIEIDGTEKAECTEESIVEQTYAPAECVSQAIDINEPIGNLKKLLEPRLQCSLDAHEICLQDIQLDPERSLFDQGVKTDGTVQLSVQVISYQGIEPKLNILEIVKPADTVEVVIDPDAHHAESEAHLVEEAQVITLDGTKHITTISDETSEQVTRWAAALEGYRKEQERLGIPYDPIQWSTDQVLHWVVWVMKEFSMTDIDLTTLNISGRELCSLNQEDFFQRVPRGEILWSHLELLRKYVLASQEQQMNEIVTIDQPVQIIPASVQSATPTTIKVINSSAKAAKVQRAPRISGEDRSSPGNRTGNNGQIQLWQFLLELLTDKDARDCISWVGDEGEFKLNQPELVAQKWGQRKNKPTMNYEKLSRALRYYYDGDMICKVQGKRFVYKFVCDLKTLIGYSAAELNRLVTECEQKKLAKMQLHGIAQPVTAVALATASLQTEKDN
Method in brief: as §1

ERG = target: T4, ERG (Homo sapiens, UniProt P11308 1-479); conditions: protein: recombinant; tags: N-terminal GST; dsDNA, one strand shown
T4 sequence: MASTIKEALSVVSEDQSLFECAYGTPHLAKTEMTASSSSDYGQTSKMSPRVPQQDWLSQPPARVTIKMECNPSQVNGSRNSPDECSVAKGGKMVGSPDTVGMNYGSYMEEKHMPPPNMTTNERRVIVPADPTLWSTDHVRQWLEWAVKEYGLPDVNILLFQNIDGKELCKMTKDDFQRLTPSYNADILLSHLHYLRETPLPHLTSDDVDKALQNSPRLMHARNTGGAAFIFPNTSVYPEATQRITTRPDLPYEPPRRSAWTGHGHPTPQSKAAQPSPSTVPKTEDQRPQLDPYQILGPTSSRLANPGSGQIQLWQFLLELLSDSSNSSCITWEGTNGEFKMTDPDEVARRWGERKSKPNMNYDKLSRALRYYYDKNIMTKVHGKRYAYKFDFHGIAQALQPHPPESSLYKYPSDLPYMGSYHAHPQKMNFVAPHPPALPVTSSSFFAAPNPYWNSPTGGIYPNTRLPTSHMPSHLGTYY
Method in brief: as §1

ELF1 = ELF1 (Homo sapiens, UniProt P32519 1-619); conditions: protein: recombinant; tags: N-terminal GST; dsDNA, one strand shown
ELF1, sequence (P32519 whole entry): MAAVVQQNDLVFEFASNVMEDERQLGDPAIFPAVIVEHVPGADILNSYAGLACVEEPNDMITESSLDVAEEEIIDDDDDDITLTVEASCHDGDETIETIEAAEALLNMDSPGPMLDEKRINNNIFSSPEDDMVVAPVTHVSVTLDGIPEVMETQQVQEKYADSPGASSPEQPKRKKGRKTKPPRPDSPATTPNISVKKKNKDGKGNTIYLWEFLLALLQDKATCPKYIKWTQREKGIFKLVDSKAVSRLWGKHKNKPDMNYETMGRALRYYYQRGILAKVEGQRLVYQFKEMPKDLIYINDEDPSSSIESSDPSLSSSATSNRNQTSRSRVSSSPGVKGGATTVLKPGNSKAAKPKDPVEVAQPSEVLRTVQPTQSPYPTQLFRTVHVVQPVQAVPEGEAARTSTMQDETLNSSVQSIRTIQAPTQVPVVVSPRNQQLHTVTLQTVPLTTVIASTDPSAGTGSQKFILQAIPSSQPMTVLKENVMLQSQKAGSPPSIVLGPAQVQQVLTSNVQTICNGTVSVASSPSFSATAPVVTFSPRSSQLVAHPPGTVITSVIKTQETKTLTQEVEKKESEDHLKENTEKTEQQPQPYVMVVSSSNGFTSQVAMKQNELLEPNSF
Method in brief: as §1

EHF = target: T5, EHF (Homo sapiens, UniProt Q9NZC4 1-300); conditions: protein: recombinant; tags: N-terminal GST; dsDNA, one strand shown
T5 sequence: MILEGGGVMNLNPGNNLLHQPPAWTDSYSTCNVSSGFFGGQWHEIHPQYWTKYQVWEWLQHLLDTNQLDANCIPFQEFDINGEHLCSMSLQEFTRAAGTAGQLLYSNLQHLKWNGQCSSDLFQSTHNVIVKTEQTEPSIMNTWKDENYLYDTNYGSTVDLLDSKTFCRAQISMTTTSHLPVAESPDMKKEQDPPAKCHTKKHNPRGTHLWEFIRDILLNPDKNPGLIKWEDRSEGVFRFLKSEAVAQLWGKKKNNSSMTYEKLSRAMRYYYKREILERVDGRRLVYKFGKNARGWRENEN
Method in brief: as §1

SPI1 = SPI1 (Homo sapiens, UniProt P17947 1-270); conditions: protein: recombinant; tags: N-terminal GST; dsDNA, one strand shown
Method in brief: as §1

SPIB = SPIB (Homo sapiens, UniProt Q01892 1-262); conditions: protein: recombinant; tags: N-terminal GST; dsDNA, one strand shown
SPIB, sequence (Q01892 whole entry): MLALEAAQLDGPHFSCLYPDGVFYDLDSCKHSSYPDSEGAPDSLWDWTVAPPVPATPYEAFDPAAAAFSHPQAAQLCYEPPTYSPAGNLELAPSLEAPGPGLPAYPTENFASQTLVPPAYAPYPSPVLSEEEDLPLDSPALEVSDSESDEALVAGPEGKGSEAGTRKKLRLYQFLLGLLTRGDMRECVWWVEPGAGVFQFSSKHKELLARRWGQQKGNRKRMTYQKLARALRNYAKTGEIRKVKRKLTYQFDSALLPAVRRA
Method in brief: as §1

ELK3 = target: T6, ELK3 (Homo sapiens, UniProt P41970 1-407); conditions: protein: recombinant; tags: N-terminal GST; dsDNA, one strand shown
T6 sequence: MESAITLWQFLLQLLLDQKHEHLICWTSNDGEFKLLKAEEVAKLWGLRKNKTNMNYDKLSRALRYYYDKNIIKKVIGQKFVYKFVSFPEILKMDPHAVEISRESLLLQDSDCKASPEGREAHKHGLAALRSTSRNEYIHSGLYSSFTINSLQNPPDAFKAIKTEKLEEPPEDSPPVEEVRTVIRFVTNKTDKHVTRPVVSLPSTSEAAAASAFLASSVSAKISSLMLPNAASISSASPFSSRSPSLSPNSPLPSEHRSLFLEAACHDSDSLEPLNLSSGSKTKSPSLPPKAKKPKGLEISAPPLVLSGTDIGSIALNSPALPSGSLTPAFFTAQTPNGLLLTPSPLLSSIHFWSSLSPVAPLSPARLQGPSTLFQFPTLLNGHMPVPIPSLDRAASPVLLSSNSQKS
Method in brief: as §1

FEV = target: T7, FEV (Homo sapiens, UniProt Q99581 1-238); conditions: protein: recombinant; tags: N-terminal GST; dsDNA, one strand shown
T7 sequence: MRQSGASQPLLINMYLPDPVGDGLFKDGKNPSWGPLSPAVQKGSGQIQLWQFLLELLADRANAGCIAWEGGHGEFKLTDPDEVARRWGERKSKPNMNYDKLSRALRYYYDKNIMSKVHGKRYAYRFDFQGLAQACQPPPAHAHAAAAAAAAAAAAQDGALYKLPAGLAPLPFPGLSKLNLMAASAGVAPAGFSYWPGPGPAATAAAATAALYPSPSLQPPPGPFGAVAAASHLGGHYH
Method in brief: as §1

ETV5 = ETV5 (Homo sapiens, UniProt P41161 1-510); conditions: protein: recombinant; tags: N-terminal GST; dsDNA, one strand shown
ETV5, sequence (P41161 whole entry): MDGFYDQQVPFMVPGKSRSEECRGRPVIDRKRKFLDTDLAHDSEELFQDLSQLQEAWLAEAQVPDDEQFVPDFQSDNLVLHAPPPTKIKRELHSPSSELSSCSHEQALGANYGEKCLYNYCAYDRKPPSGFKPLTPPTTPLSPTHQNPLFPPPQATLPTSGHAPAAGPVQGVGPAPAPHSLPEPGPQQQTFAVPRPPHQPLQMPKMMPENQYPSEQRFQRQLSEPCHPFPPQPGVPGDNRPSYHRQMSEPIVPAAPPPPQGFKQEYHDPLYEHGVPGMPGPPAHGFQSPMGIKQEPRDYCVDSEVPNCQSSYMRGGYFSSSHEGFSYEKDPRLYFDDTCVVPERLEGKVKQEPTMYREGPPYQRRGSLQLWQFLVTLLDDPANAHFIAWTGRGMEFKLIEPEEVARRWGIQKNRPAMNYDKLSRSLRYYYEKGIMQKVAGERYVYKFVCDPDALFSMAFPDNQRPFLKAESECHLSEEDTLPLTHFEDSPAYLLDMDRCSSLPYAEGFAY
Method in brief: as §1

HSF1 = HSF1 (Homo sapiens, UniProt Q00613 1-529); conditions: protein: recombinant; tags: N-terminal GST; chain copies: 3; dsDNA, one strand shown
HSF1, sequence (Q00613 whole entry): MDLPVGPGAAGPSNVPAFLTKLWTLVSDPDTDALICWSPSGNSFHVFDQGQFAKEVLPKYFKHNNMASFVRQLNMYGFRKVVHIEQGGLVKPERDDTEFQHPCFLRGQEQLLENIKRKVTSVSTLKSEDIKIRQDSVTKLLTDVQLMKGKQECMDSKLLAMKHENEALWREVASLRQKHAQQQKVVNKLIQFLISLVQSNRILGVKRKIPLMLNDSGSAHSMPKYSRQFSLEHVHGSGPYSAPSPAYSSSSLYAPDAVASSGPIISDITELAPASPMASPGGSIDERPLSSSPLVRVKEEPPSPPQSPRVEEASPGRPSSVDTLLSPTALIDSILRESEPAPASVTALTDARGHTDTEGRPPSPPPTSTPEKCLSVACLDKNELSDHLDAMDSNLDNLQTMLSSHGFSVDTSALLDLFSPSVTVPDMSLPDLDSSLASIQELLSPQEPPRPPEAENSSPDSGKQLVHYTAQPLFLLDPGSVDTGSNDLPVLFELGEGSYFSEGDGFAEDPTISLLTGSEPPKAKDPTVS
Method in brief: as §1

SPIC = target: T8, SPIC (Homo sapiens, UniProt Q8N5J4 1-248); conditions: protein: recombinant; tags: N-terminal GST; dsDNA, one strand shown
T8 sequence: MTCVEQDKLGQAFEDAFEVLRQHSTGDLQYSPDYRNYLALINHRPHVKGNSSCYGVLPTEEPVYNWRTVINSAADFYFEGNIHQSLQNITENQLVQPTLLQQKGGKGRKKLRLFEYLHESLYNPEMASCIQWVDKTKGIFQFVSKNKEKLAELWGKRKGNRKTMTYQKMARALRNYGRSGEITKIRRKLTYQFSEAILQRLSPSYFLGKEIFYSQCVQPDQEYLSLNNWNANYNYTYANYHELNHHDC
Method in brief: as §1

ELF4 = ELF4 (Homo sapiens, UniProt Q99607 1-663); conditions: protein: recombinant; tags: N-terminal GST; dsDNA, one strand shown
ELF4, sequence (Q99607 whole entry): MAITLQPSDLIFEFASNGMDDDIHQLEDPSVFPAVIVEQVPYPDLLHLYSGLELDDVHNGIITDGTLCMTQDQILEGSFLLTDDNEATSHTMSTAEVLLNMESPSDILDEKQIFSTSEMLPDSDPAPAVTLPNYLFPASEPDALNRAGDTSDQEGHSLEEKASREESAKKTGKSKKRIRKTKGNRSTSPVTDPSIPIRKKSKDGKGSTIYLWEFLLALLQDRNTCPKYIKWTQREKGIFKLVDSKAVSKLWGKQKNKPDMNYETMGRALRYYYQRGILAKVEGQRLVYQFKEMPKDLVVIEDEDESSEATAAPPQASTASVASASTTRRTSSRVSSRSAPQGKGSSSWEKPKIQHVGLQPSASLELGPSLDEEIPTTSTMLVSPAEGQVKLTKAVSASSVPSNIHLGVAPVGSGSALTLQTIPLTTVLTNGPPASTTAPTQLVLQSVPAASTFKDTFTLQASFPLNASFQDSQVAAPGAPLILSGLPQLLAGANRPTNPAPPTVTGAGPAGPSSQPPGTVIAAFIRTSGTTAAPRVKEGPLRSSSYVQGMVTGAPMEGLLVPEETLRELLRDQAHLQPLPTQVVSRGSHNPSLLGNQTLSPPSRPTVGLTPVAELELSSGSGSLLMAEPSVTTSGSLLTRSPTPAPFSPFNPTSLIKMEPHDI
Method in brief: as §1

ELK4 = target: T9, ELK4 (Homo sapiens, UniProt P28324-2 1-405); conditions: protein: recombinant; tags: N-terminal GST; dsDNA, one strand shown
T9 sequence: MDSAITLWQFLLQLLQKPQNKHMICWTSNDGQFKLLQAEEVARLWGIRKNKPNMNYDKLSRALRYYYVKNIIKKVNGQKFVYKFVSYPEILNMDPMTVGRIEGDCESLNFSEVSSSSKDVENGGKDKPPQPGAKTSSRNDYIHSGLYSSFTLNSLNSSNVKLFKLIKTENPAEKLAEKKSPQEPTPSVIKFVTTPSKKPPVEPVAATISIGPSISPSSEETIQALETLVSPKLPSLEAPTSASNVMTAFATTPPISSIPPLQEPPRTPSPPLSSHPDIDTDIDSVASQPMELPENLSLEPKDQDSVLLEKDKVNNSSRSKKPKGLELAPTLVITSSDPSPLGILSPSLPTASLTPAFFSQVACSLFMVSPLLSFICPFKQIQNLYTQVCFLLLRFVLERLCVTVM
Method in brief: as §1

ETV2 = target: T10, ETV2 (Homo sapiens, UniProt O00321 1-342); conditions: protein: recombinant; tags: N-terminal GST; dsDNA, one strand shown
T10 sequence: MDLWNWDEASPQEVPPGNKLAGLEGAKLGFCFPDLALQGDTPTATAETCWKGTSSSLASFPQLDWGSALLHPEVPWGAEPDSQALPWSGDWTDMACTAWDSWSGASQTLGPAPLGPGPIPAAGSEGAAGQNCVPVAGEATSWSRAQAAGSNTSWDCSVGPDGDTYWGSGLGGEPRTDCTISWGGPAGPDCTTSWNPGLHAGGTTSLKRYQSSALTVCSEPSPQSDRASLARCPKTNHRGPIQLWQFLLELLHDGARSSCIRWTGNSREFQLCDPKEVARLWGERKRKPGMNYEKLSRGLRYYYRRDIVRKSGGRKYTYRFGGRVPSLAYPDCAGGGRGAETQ
Method in brief: as §1

ELF3 = target: T11, ELF3 (Homo sapiens, UniProt P78545 1-371); conditions: protein: recombinant; tags: N-terminal GST; dsDNA, one strand shown
T11 sequence: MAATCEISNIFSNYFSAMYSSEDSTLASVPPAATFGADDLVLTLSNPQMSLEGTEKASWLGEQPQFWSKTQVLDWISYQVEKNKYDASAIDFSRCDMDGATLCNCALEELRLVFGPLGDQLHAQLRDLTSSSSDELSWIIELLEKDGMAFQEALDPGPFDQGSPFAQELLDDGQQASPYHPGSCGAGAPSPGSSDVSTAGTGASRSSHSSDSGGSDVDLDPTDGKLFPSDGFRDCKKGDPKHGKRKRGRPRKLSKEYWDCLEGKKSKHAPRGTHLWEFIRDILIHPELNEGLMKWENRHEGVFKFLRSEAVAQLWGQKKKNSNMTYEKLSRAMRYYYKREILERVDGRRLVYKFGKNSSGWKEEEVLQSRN
Method in brief: as §1

CRX = CRX (Homo sapiens, UniProt O43186 1-299); conditions: protein: recombinant; tags: N-terminal GST; dsDNA, one strand shown
CRX, sequence (O43186 whole entry): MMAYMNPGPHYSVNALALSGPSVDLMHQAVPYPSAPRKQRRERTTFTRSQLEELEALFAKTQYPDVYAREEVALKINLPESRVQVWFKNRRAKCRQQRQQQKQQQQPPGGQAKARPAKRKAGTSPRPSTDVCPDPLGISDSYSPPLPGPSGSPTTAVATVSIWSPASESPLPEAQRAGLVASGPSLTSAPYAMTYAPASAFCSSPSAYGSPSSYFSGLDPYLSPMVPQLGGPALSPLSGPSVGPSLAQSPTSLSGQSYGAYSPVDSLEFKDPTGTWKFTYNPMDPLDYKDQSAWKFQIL
Method in brief: as §1

ETV1 = ETV1 (Homo sapiens, UniProt P50549 1-477); conditions: protein: recombinant; tags: N-terminal GST; dsDNA, one strand shown
ETV1, sequence (P50549 whole entry): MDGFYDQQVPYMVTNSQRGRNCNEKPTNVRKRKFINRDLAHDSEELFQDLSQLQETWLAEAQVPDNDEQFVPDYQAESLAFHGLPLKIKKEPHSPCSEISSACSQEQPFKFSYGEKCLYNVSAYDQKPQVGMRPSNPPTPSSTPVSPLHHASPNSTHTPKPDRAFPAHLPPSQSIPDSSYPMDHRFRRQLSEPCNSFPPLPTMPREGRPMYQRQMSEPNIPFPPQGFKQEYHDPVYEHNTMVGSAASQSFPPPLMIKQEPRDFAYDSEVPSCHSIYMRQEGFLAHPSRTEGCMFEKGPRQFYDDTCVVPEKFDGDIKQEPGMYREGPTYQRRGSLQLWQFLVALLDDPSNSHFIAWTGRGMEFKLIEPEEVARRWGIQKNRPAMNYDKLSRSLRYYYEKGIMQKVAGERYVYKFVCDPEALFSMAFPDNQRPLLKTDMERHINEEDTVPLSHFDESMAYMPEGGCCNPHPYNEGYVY
Method in brief: as §1

ATCCGC
binding signal (FLI1): 1.82 fold enrichment (6-mer frequency, TF over GST control) | binding signal (ELK1): 1.86 fold enrichment (6-mer frequency, TF over GST control) | binding signal (GABPA): 1.57 fold enrichment (6-mer frequency, TF over GST control) | binding signal (ERG): 1.93 fold enrichment (6-mer frequency, TF over GST control) | binding signal (ELF1): 1.76 fold enrichment (6-mer frequency, TF over GST control) | binding signal (EHF): 1.82 fold enrichment (6-mer frequency, TF over GST control) | binding signal (SPI1): 1.74 fold enrichment (6-mer frequency, TF over GST control) | binding signal (SPIB): 1.82 fold enrichment (6-mer frequency, TF over GST control) | binding signal (ELK3): 2.04 fold enrichment (6-mer frequency, TF over GST control) | binding signal (FEV): 2.09 fold enrichment (6-mer frequency, TF over GST control) | binding signal (ETV5): 1.78 fold enrichment (6-mer frequency, TF over GST control) | binding signal (HSF1): 1.58 fold enrichment (6-mer frequency, TF over GST control) | binding signal (SPIC): 1.68 fold enrichment (6-mer frequency, TF over GST control) | binding signal (ELF4): 1.65 fold enrichment (6-mer frequency, TF over GST control) | binding signal (ELK4): 1.6 fold enrichment (6-mer frequency, TF over GST control) | binding signal (ETV2): 1.9 fold enrichment (6-mer frequency, TF over GST control) | binding signal (ELF3): 1.62 fold enrichment (6-mer frequency, TF over GST control) | binding signal (CRX): 2.06 fold enrichment (6-mer frequency, TF over GST control) | binding signal (ETV1): 1.8 fold enrichment (6-mer frequency, TF over GST control)
